Screening results: PubChem BioAssay, Johns Hopkins Ion Channel Center
KCNQ2 enhance = potentiators of rat KCNQ2 potassium channel; Potassium voltage-gated channel subfamily KQT member 2 (Rattus norvegicus), O88943; CHO-K1 KCNQ2, FluxOR thallium flux fluorescence; hits give high values; B-score at 10 µM; 310,000 compounds, 0.54% hits; AID 2239, 2010;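 active = fluorescence ratio B-score at least 3 SD of library B-scores, with initial fluorescence B-score within 3 of them, cut at about 5.3 in these data; same plate scores as AID 2156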;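 also: B-score of peak minus minimum over baseline fluorescence ratio after K+ and Tl+ stimulus; positive B-score means potentiation of KCNQ2 with more thallium influx and brighter signal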
KCNQ2 block = rat KCNQ2 potassium channel inhibitors, primary screen, cell-based, CHO-K1, FluxOR thallium flux, B-score; B-score at 10 µM; 20 min; hits give low values; AID 2156, 2009; Potassium voltage-gated channel subfamily KQT member 2 (Rattus norvegicus), O88943; 310,000 compounds, 1.1% hits;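 active = fluorescence ratio B-score at most minus 3 library SDs, with starting brightness B-score within 2 library SDs, cut at about -5.5 in these data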
KCNQ2 block conf = rat KCNQ2 potassium channel inhibitors, confirmation, cell-based, thallium flux. shares compounds with KCNQ2 block. activity change, negative = inhibition, % at 10 µM. AID 493025, 2011. KCNQ2-expressing cells, inhibition; hits give low values. 1,000 compounds, 57% hits;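 also: 0% = vehicle wells and values are ratio percent relative to vehicle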
KCNQ1 spec = human KCNQ1 channel inhibition, counter-screen for KCNQ2 inhibitor project, cell-based, FluxOR thallium flux. shares compounds with KCNQ2 block. KCNQ1-expressing cells, FluxOR thallium flux fluorescence; hits give low values. activity change, negative = inhibition, % at 10 µM. 1,000 compounds, 15% hits. AID 493026, 2011;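 active = activity change at least 3 SD of negative controls below their mean in both duplicate wells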;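 also: CHO cells stably transfected with KCNQ1 and depolarized by potassium stimulus; peak minus minimum fluorescence over baseline after thallium addition; 0% = vehicle negative control and -100% = blank without thallium stimulus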
Target sequence (P51787 whole entry, looked up): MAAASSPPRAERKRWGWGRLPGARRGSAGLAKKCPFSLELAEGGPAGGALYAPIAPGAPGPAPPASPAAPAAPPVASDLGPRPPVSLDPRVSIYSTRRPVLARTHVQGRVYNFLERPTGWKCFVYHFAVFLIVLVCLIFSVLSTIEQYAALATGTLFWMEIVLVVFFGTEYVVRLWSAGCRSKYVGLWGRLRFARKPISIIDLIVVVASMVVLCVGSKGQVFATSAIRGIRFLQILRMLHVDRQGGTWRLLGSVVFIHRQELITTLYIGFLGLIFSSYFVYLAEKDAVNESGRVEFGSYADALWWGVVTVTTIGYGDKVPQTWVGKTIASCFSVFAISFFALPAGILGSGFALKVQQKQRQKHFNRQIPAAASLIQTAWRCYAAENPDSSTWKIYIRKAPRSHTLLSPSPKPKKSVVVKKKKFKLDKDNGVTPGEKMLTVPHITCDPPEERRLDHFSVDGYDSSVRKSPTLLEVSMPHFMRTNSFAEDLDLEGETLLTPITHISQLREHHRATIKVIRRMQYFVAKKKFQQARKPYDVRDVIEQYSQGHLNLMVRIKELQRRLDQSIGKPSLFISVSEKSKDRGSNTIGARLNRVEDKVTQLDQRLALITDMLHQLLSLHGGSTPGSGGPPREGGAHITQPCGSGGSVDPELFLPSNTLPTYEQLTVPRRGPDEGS
CHO parental ctr = thallium flux change in parental CHO cells, counter-screen for KCNQ2 inhibitor project; shares compounds with KCNQ2 block; hits give low values; activity change, % at 10 µM; 1,000 compounds, 14% hits; AID 493029, 2011;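 also: 0% = vehicle negative controls with stimulus buffer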
KCNQ2 inh confirm = rat KCNQ2 channel inhibitors, confirmation, cell-based, automated patch clamp, single concentration; shares compounds with KCNQ2 block; 550 compounds, 49% hits; calls only at 10 µM; KCNQ2-expressing cells, automated patch clamp current
Kir21 confirm = mouse Kir2.1 channel blockers, retest, confirmation, cell-based, FluxOR thallium flux, duplicate; Kir2.1-expressing cells, FluxOR thallium flux fluorescence; hits give low values; Tl flux remaining, % of negative control (hits give low values), % at 10 µM; shares compounds with KCNQ2 enhance; 2,300 compounds, 41% hits;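 active = Primary-screen hit whose thallium flux fell at least 3 control SD below untreated wells in both duplicates, with normal baseline fluorescence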;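 also: 0% = blank wells without stimulus and 100% = stimulated no-compound controls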
HEK293 Tl flux = parental HEK293 activity in Kir2.1 inhibitor counter-screen. shares compounds with KCNQ2 enhance. parental HEK293 cells, FluxOR thallium flux fluorescence; 0% = unstimulated blank wells. FluxOR signal as % of negative control (100 = no effect), % at 10 µM. 2,300 compounds, 19% hits;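 active = dye signal at least 3 control SD above or below untreated wells in both duplicates, raw fluorescence within 3, either direction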;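 also: percent is based on the flux ratio of peak minus minimum fluorescence over baseline F0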
* = called active by the depositor; i = inactive; / = no result given; + = active, no number. This is a sample that favours compounds with a hit; in the whole collection about 1.6% have one here. Unless noted, no rule for the calls is given here.

SMILES	KCNQ2 enhance	KCNQ2 block	KCNQ2 block conf	KCNQ1 spec	CHO parental ctr	Kir21 confirm	HEK293 Tl flux	others
CCOc1ccc(NC(=S)N2CCN(S(=O)(=O)c3ccccc3)CC2)cc1	/	i	/	/	/	/	/
OCCNc1nc(Nc2ccc(Br)cc2)nc2ccccc12	-12.2	-12.2*	-26.0%*	i	i	30.5%*	i	KCNQ2 inh confirm=i
CN1\C(=C/C=C/C=C/C=[N+](C)C)C(C)(C)c2ccccc21	-9.69	-9.69*	-48.0%*	-36.5%*	-35.5%*	11.5%*	i	KCNQ2 inh confirm=+
COc1ccc(Cl)cc1N(C(=O)Nc1cccc(Cl)c1)C1=NCC(C)S1 (centres undefined)	/	i	/	/	/	/	/
NCCc1c(-c2ccccc2)n(-c2ccccc2)c2ccccc12	-6.95	-6.95*	i	i	i	15.0%*	i
O=C(CSc1n[nH]c(=O)[nH]c1=O)N/N=C/c1ccccc1O	0.06	i	/	/	/	/	/
O=C(CNCCc1ccc(F)cc1)Nc1cc(F)ccc1F	0.92	i	/	/	/	/	/
Cc1ccc(OCC(=O)Nc2ccccc2N2CCOCC2)c(C)c1	-7.42	-7.42*	i	i	i	61.0%*	i
Cn1c(COc2ccccc2O)[n+](C)c2ccccc21	/	i	/	/	/	/	/
CC(C)(C)c1nnc(NS(=O)(=O)c2cc(Cl)ccc2Cl)s1	1.86	i	/	/	/	/	/
COC(=O)c1sc(N2CCN(c3ccc(Cl)cc3)CC2)nc1N	0.09	i	/	/	/	/	/
c1ccc(Cc2nc3ccccc3n2Cc2ccccc2)cc1	-8.06	-8.06*	-46.0%*	-44.5%*	-36.5%*	64.0%*	77.0%*	KCNQ2 inh confirm=i
Cc1cc(C)n(-c2nc(SCCN(C)C)c3c4c(sc3n2)CCCC4)n1	-8.89	-8.89*	-30.0%*	-31.0%*	i	i	i	KCNQ2 inh confirm=i
CCN1/C(=C/c2sc(-c3ccccc3C)c[n+]2C)Sc2ccccc21	-7.01	-7.01*	i	i	i	23.5%*	i
CC(C)CN(CC(C)C)C(=O)Cc1coc2ccc3ccccc3c12	-8.44	-8.44*	-31.0%*	-28.5%*	-20.5%*	i	i	KCNQ2 inh confirm=+
O=C(O)c1ccc(Nc2cc(Cl)c3nonc3c2[N+](=O)[O-])cc1	1.14	i	/	/	/	/	/
CCc1ccc2c(CN3CCN(S(=O)(=O)c4ccc5c(c4)OCCO5)CC3)cc(=O)oc2c1	0.46	i	/	/	/	/	/
Cc1ccc(Nc2nc(/N=C/NO)n[nH]2)cc1C	/	i	/	/	/	/	/
Cc1ccc(Sc2c(CO)c(-c3ccccc3)nn2C)cc1	/	i	/	/	/	/	/
Cc1cc(C)c(C)c(S(=O)(=O)NC2CCN(Cc3ccccc3)CC2)c1C	/	i	/	/	/	/	/
CCC(=O)c1ccc(OCC(O)CNCc2ccc(F)cc2)cc1 (centres undefined)	0.66	i	/	/	/	/	/
COc1ccc(OCc2n(CC(=O)OC3CC(C)CCC3C(C)C)c3ccccc3[n+]2C)cc1 (centres undefined)	-7.41	-7.41*	-21.0%*	i	i	15.5%*	i	KCNQ2 inh confirm=+
CNC[C@H](Cc1ccccc1)NC[C@@H](Cc1cccc2ccccc12)NCCc1ccc(C)cc1	-8.44	-8.44*	i	i	i	14.0%*	i
O=C1CCC(=O)N1c1ccc(NC2CCN(Cc3ccccc3)CC2)c([N+](=O)[O-])c1	/	i	/	/	/	/	/
O=C1/C(=C/c2cccs2)SC(=S)N1c1cccc(O)c1	0.6	i	/	/	/	/	/
SMILES	KCNQ2 enhance	KCNQ2 block	KCNQ2 block conf	KCNQ1 spec	CHO parental ctr	Kir21 confirm	HEK293 Tl flux	others
S=c1nc(NCc2cccc(Cl)c2)c2ccccc2[nH]1	/	i	/	/	/	/	/
C[C@@H]1CN(C(=O)c2nc3ccc(Cl)cn3c2CNCC[C@@H]2C[C@@H]3C=C[C@H]2C3)C[C@H](C)O1	/	i	/	/	/	/	/
CCCn1c(NCc2c[nH]c3ccccc23)nc2ccccc21	-7.94	-7.94*	-27.5%*	i	i	42.5%*	i	KCNQ2 inh confirm=+
CCOC(=O)c1c(NC(=O)OC)sc2c1CCC2	0.81	i	/	/	/	/	/
CCOC(=O)N1CCN(C(=O)c2ccc3c(c2)N=C(CC)c2cc(C)ccc2S3)CC1	/	i	/	/	/	/	/
N=c1c2c(-c3ccccc3)c(-c3ccccc3)n(Cc3ccco3)c2ncn1CCO	-7.04	-7.04*	i	i	i	37.0%*	i
CCCCC1(CO)C(=O)N(c2ccccc2)N(c2ccccc2)C1=O	0.29	i	/	/	/	/	/
S=c1[nH]nc(-c2cc(-c3ccccn3)nc3ccccc23)o1	0.83	i	/	/	/	/	/
CN(C)c1ccc(/C=N/n2c(C3CCCCC3)n[nH]c2=S)cc1	/	i	/	/	/	/	/
Cc1cccc(/C=C/c2onc(C)c2S(=O)(=O)N2CCC(C(=O)N3CCC(C)CC3)CC2)c1	/	i	/	/	/	/	/
O=C(NCc1cccs1)C12CC3CC(CC(C3)C1)C2	0.94	i	/	/	/	/	/
Cn1ncc(Cl)c1C(=O)N/N=C/c1ccccn1	/	i	/	/	/	/	/
